This is one part of a sample in which hits are shown more often than they occur.
Tgondii IFNg: blocks Toxoplasma gondii growth in the presence of IFN-gamma; activity change, negative = inhibition, % (no concentration beside the values); actives 3.8% (n = 69,000); Toxoplasma gondii growth in IFN-gamma-treated host cells; stronger effect = lower value; in the data active = activity change below about -70%, passing the limit was not always enough;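 also: host cells are HeLa cells infected with Toxoplasma gondii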
The depositor's hits bear a star; i = inactive.

SMILES | Tgondii IFNg
COC(=O)c1cc2c(cc1NC(=O)c1nc(-c3ccc(C)cc3)n3c1CCCCC3)OCO2 | 284
Cc1noc(-c2cc(=O)n(CC(=O)Nc3c(C)cccc3C)c3ccccc23)n1 | 42
CC1c2ncc(CNC(=O)C3CC3)n2CCN1Cc1ccccn1 (stereo not given) | 11
CCn1c(SCc2nc(-c3ccc(C)cc3)oc2C)nc2c(=O)[nH]cnc21 | 24
Cc1ccccc1NC(=O)c1nnn(Cc2nc(-c3ccccc3)oc2C)c1C | 29
O=C(NCc1ccco1)c1c(O)c2cccnc2n(-c2ccc(F)cc2)c1=O | -79*
c1cnc(N2CCC3(COCc4cnc(N5CCOCC5)nc43)C2)nc1 (stereo not given) | 4
COCCN1C(=O)CCc2cc(NC(C)=O)ccc21 | -28
COc1ccc(CN2CC[C@@H]3CO[C@H](CNC(=O)C4CC4)[C@@H]3C2)cc1 | 3
O=C(Sc1ccc(Cl)cc1)c1ccc(-c2cccs2)s1 | -104*
COc1ccccc1-n1cc(C(=O)N[C@@H]2C[C@@H](CO)N(C)C2)cn1 | -3
COCC(=O)Nc1ccc2c(c1)OC[C@@H](C)N(C)C[C@@H](C)[C@@H](OC)CN(C)C2=O | -19
COCCN1C(=O)CCC(C(=O)O)C1c1cccc(OC)c1 (stereo not given) | 29
CCc1ccc(S(=O)(=O)N2CCC3(CC2)NCCN=C3NCc2ccccc2)cc1 | -14
COC1CCCC(C(=O)N2CCC3(CC2)C(=O)Nc2ccc(-c4ccc(C(C)=O)cc4)cc23)C1 (stereo not given) | -86*
COC[C@H]1CCCN1Cc1ccc(C(=O)Nc2cnn(C)c2)cc1 | 3
CC(C)NC(=O)c1ccnc(N2CC(c3cccnc3)C2)c1 | 7
Cc1nnc(-c2ccccc2-c2cccc3ccnn23)s1 | -41
CC(C)C(=O)Nc1cccnc1-c1cccc2ccnn12 | 7
Cc1ccc2cccc(NS(=O)(=O)c3cn(C)nc3C)c2n1 | 65
CCCCN1CCC(O)(c2cnc(OC)nc2OC)CC1 | -22
CCOC(=O)c1ccc(N2CCCCC2)c(NS(=O)(=O)c2ccc(C)cc2)c1 | -100*
NC(Cc1ccc(F)cc1)C(=O)NCC1CCC(c2ccnc(Nc3cnccn3)n2)CC1 (stereo not given) | -30
Cn1cnc2cc(C(=O)N3CCC(c4[nH]ncc4-c4ccccc4)CC3)cnc21 | -24
COc1cccc(CNc2nc(-c3nnc(-c4ccc(C)cc4)o3)nc3ccccc23)c1 | -11
SMILES | Tgondii IFNg
Cn1cccc(C(=O)N2CCC(N3CCCC(C(=O)NC4CC4)C3)CC2)c1=O (stereo not given) | -43
O=C(c1ccccc1)c1ccccc1C(=O)c1ccccc1 | -10
CCc1cc(C(=O)Nc2nc3c(s2)CCCCCC3)n(C)n1 | -20
O=C(NCc1cccc(Cl)c1)c1c(O)c2cccnc2n(-c2cccc(F)c2)c1=O | 72
COCC#Cc1ccc2c(c1)O[C@H](CN(C)C(=O)C1CCOCC1)[C@H](C)CN([C@@H](C)CO)S2(=O)=O | 51
CN1c2ccc(C3=CCCCC3)cc2[C@@H]2[C@@H](CCN2C(=O)C2CCOCC2)[C@H]1CO | -40
Cc1ccc(OCC(=O)Nc2cccnc2)c(-n2nc3ccccc3n2)c1 | -29
O=C1N(Cc2ccccc2)C(=O)C2(CCN(CC3CC=CCC3)CC2)N1CCc1ccccc1 (stereo not given) | -33
CC(C)c1cc(C(=O)O)nn1C1CCS(=O)(=O)C1 (stereo not given) | 13
Cc1ncc(C)c(-c2cccc(OC(C)C)c2)n1 | -3
O=C(O)CCNC(=O)CCC(=O)NC1CCCC1 | -2
CCOc1ccc(C(=O)NCCc2csc(-c3ccc(F)cc3)n2)cc1 | -35
Cc1ccccc1N1CCN(C(=O)c2ccc(C#CC(C)(C)O)o2)C(C)C1 (stereo not given) | 4
COc1ccc(-c2nc(C)c(CCNS(=O)(=O)c3ccc4ccccc4c3)s2)cc1OC | -29
Cc1ccc(N2CCCC3(CCN(CCN(C)C)C3=O)C2)nn1 (stereo not given) | -3
COc1ccc(-c2nc(CSc3nc4c(c(=O)[nH]3)CN(Cc3ccccc3)CC4)c(C)o2)cc1 | -77*
Cn1ccnc1SCC(=O)N1CCC(n2cccc2)CC1 | -31
CC(C)(C)OC(=O)N1CCCC(c2ccnc3cc(-c4cccc(F)c4)nn23)C1 (stereo not given) | 21
COc1ccc(N2CC(NC(=O)c3ccc4nc(C(F)(F)F)[nH]c4c3)CC2=O)cc1 (stereo not given) | 5
O=C(CN1C(=O)CCc2cc(S(=O)(=O)N3CCCC3)ccc21)Nc1ccc(OC(F)(F)F)cc1 | -25
O=c1cc(-c2ccccc2)oc2c(O)c(O)ccc12 | -92*
Cc1ccc2c(=O)c(C(=O)O)c[nH]c2n1 | -8
CCN1C(=O)CCc2cc(NS(=O)(=O)c3ccc(C#N)cc3)ccc21 | -102*
CCOc1cc(CN2CCC3(CC2)C(=O)N(C(C)C)C(=O)N3CCC(C)C)ccc1OC | -19
Cc1oc(C2CCN(S(=O)(=O)c3ccc(C(C)C)cc3)CC2)nc1C(=O)N(C)C | 11
SMILES | Tgondii IFNg
COc1ccc(-c2ccccc2)cc1-n1ccnc1-c1cnc[nH]1 | -82*
C[C@@H]1CN([C@H](C)CO)C(=O)Cc2cc(NC(=O)C3CCCCC3)ccc2O[C@H]1CN(C)Cc1ccc(Cl)c(Cl)c1 | -72*
COc1ccc(-c2ccc(-n3cnnc3)nc2C)cn1 | -88*
Cc1cccc(NC(=O)Cn2ncc3c(N4CCOCC4)ncnc32)c1C | 162
CCCCN(CCCNc1nc(C(=O)OCC)nc2ccccc12)c1ccccc1 | -78*
CC/C(=C(/CC)c1ccc(O)cc1)c1ccc(O)cc1 | -51

High-throughput results (PubChem BioAssay)
